Assay results as given in PubChem BioAssay AID687001 (Broad Institute, 2013).
Entries with a potency or affinity are not part of this list. Calls of active or inactive are those of the source.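 How the source made its calls: active means signal-lowering compounds whose fitted half-maximal concentration is at or below twice the top tested dose in every run; inconclusive means runs disagree, flat 30 to 70% inhibition, or poor curve fit; inactive means the rest.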

biological target: Protein S100-A4 (Homo sapiens) (UniProt P26447); assay: human S100A4 peptide interaction inhibition curves – biochemical, fluorescence polarization, cherry-picked hits, dose response (AID 687001); conditions: FP, S100A4/TAMRA-myosin IIA peptide binding; series mostly up to 11 µM; activity change, negative = inhibition: at the top concentration;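 further: 0% = DMSO neutral control wells and -100% = TFP positive control wells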
Sequence (P26447 whole entry, looked up): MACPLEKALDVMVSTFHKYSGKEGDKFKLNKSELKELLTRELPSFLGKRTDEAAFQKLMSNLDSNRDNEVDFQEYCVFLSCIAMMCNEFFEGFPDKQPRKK

Activity change, negative = inhibition, inactive:
COc1ccc(C(=O)CC(=O)C(=O)Nc2c(C)cccc2C)cc1 -2.44%, COc1ccc(CNC(=O)CN(C(=O)CCC(=O)Nc2ccccn2)c2ccc(C)cc2)cc1 2.84%, CCCCn1c(O)c(/C=C2\C=Nc3ccccc32)c(=O)[nH]c1=O 19%, Cn1cnc(S(=O)(=O)N[C@@H]2C=C[C@@H](CC(=O)NCC3CC3)O[C@H]2CO)c1 -1.65%, COc1cc(/C=C/C(=O)OCC(=O)N2c3ccccc3NC(=O)C2(C)C)cc(OC)c1OC 6.96%, Cc1ccc(S(=O)(=O)n2cccc2C)cc1 0.742%, C[C@@H]1ON(C)[C@H]2C[C@H]3c4[nH]c5ccccc5c4CCN3C(=O)[C@@H]12 8.57%, Cc1csc(=O)n1CC(=O)OCc1nnc(-c2ccc(Cl)cc2)o1 20.9%, CCCN1C[C@H](C)[C@H](OC)CN(C)C(=O)c2cc(NC(=O)NC3CCCCC3)ccc2OC[C@@H]1C 0.083%, COc1cc(Cl)ccc1OCc1cc(C(=O)N(C)Cc2nnc(C)o2)no1 0.129%, C[C@@H]1CN([C@@H](C)CO)S(=O)(=O)c2ccc(Br)cc2O[C@@H]1CN(C)Cc1ccncc1 5.78%, COc1ccc(S(=O)(=O)N(C)C[C@@H]2OCCCC[C@@H](C)Oc3ccc(NC(=O)Nc4ccc(C(F)(F)F)cc4)cc3C(=O)N([C@H](C)CO)C[C@@H]2C)cc1 3.23% [at 10 µM], O=S(=O)(NCC(c1ccc2c(c1)OCO2)N1CCN(c2ccccc2)CC1)c1ccccc1 (centres undefined) 1.36%, COc1ccc(CN2C(=O)c3ccccc3C2c2nnnn2Cc2ccccc2)cc1OC (centres undefined) 4.94%, CC(C)NC(=O)N(C)C[C@@H]1Oc2cc(-c3ccncc3)ccc2S(=O)(=O)N([C@H](C)CO)C[C@H]1C -0.107%, COCC(=O)N[C@H]1C=C[C@@H](CC(=O)OC)O[C@@H]1CO -0.487%, CN(C)CCCNC(=O)C[C@@H]1CC[C@H]2[C@@H](COC[C@@H](O)CN2Cc2ccc(Cl)c(Cl)c2)O1 6.42%, COc1ccc(C2=NN(CCC(=O)NC3CCC(C)CC3)C(=O)CC2)cc1 (centres undefined) -1.31%, Cn1c(-c2ccc(Cl)cc2)cnc1NCc1cc2c(cc1[N+](=O)[O-])OCO2 -4.69%, CCN1CCN(CCNC(=O)c2cc(Cl)c(NC(=O)C3=C(C)OCCS3)cc2OC)CC1 17.9%, C(=Cc1nc2ccccc2o1)c1ccc2c(c1)OCO2 -1.59%, NS(=O)(=O)c1ccc(NCc2cnc3ccccc3c2)cc1 -3.85%, CCCNC(=O)Nc1ccc2c(c1)OC[C@H](C)N(C(=O)C1CC1)C[C@H](C)[C@@H](OC)CN(C)C2=O -1.54%, COc1cccc(NC(=O)N[C@@H]2C=C[C@@H](CC(=O)NCc3ccncn3)O[C@@H]2CO)c1 0.495%, CC(=O)N1[C@H](C(=O)NCCCN(C)C)[C@@H](CO)[C@@H]2Cn3c(ccc(-c4cccc(F)c4)c3=O)[C@@H]21 -0.912%, CCOC(=O)C1(C)CCCN1C(=O)c1ccc(C(F)(F)F)nc1C (centres undefined) -3.53%, COc1ccc(C#Cc2ccc([C@H]3[C@H]4CN(S(=O)(=O)c5ccccc5)CCCCN4[C@H]3CO)cc2)cc1 18% [at 10 µM], C[C@@H]1CN([C@H](C)CO)C(=O)c2cc(C3=CCCC3)cnc2O[C@@H]1CN(C)Cc1ccc(F)cc1 3.31%, COCC(=O)N1[C@@H](C#N)[C@H](c2ccc(-c3cccc(F)c3)cc2)[C@@H]1CO 1.65%, CCNC(=O)C[C@@H]1CC[C@@H](NS(=O)(=O)c2ccc(F)cc2)[C@H](CO)O1 -4.28%, O=C(C[C@@H]1CC[C@@H]2[C@H](COC[C@@H](O)CN2C(=O)c2ccc3c(c2)OCO3)O1)NCCN1CCCC1 55.7%, O=C(C[C@H]1C[C@@H]2c3cc(NC(=O)c4cccnc4)ccc3O[C@@H]2[C@H](CO)O1)NCc1ccncc1 -7.1%, COc1ccc(S(=O)(=O)Nc2ccc3c(c2)C(=O)N([C@H](C)CO)C[C@H](C)[C@H](CN(C)C(=O)Nc2ccccc2)OCCCC[C@H](C)O3)cc1 19%, C[C@H]1CN([C@@H](C)CO)C(=O)Cc2cc(NC(=O)CCC(F)(F)F)ccc2O[C@@H]1CN(C)C 6.39%, CN1c2ccc(C3=CCCCC3)cc2[C@@H]2[C@@H](CCN2C(=O)C2CC2)[C@H]1CO -0.905% [at 10 µM], COCC(=O)Nc1ccc2c(c1)[C@@H]1C[C@@H](CC(=O)N3CCOCC3)O[C@@H](CO)[C@@H]1O2 -1.4%, COc1ccc(S(=O)(=O)Nc2cccc3c2O[C@@H](CN(C)S(=O)(=O)c2c(C)noc2C)[C@H](C)CN([C@@H](C)CO)C3=O)cc1 1.14%, O=C(c1cnn(C(=O)c2ccco2)c1)c1cc(Cl)cc(Cl)c1O 28.1%, Cc1ccc(C(=O)C2=C(O)C(=O)N(Cc3cccnc3)C2c2cccc([N+](=O)[O-])c2)o1 (centres undefined) 2%
